The structures appear in SMILES notation. Compounds without any hit were thinned out: in the full panel of roughly 83,000, 20% have a hit.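 A percent growth of 40 corresponds to 60% growth inhibition; 0 means no net growth; -100 means all cells died. Active threshold: below 10.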 A number with no mark means an inactive call. Activity calls are given as the source filed them.

What all share (experiment): NCI-60 one-dose screen, 48 h (100 = growth as untreated, 0 = no growth, -100 = all killed)
Conditions in all cases: 10 µM unless noted

The subject of test [1] is T-47D breast.
Test [2] relates to BT-549 breast.
Test [3] concerns MDA-MB-435 melanoma.
For test [4], the system named is SW-620 colon.
In test [5] the test system is MCF7 breast.
Test [6] has as its system HCT-116 colon.
Test [7] deals with HCC-2998 colon.
The test system of test [8] is KM12 colon.

Consider `O=C1Nc2cc(-c3cccc(O)c3)ccc2/C1=C/c1ccc[nH]1`, for which the growth in test [1] is -0.905% (active); in test [2] it was 0.113% (active); in test [3], 5.05% (active); in test [4], 18.9%; in test [5], 10.5%; in test [6] it was 11.6%. Also, the results for the growth in test [7] and in test [8] were 14.8% and 0.211% (active), respectively.

As to `Oc1cccc(CCc2ccc(Oc3cc(CCc4cccc(O)c4)cc(O)c3O)cc2)c1`, the growth in test [1] was 73%; in test [2], 82%; in test [3], 68.6%; in test [4], 79%; in test [5], 77.8%; in test [6], 73.2%. For the same molecule, the growth was 92% in test [7] and 81.5% in test [8].

Consider `COc1cc2c(c(OC)c1OC)-c1ccc(NNC(=S)N(Cc3cccc(C[N+](Cc4cccc(CNC56CC7CC(CC(C7)C5)C6)c4)(Cc4cccc(CNC56CC7CC(CC(C7)C5)C6)c4)Cc4cccc(CN(C(=S)NNc5ccc6c(cc5=O)[C@@H](NC(C)=O)CCc5cc(OC)c(OC)c(OC)c5-6)C56CC7CC(CC(C7)C5)C6)c4)c3)C34CC5CC(CC(C5)C3)C4)c(=O)cc1[C@@H](NC(C)=O)CC2` (some centres not stated), for which the growth in test [1] is 51.8%; in test [2] it was -4.6% (active); in test [3] it was -9.46% (active); in test [4], 3.6% (active); in test [5] it was -24.6% (active); in test [6], -54.6% (active). Besides, the growth in test [7] was -58.4% (active); in test [8], 4.25% (active).

For the molecule `Cc1cc2nc3c4cc(C=O)ccc4n(CCN(C)C)c3nc2cc1C`, the growth is 22.3% in test [1]; 53.6% in test [2]; 25.6% in test [3]; 1.57% (active) in test [4]; 2.77% (active) in test [5]; 10.2% in test [6]. Further, the growth in test [7] is 40.6%; in test [8], 26.3%.

In the case of `Cc1nc2sccn2c1-c1cn2ccsc2n1`, the growth was -4.14% (active) in test [1]; 80.2% in test [2]; 95.9% in test [3]; 96.9% in test [4]; -39.1% (active) in test [5]; 88.3% in test [6]. For the same molecule, the figures for the growth in test [7] and in test [8] were 50.2% and 64.1%, respectively.

Consider `Cn1ccc2c1CC1CN(Cc3ccco3)C(=O)C1C2C(=O)O` (configuration not stated), for which the growth was 98.7% in test [1]; 110% in test [2]; 101% in test [3]; 98.7% in test [4]; 95.7% in test [5]; 104% in test [6]. Also, the figures for the growth in test [7] and in test [8] were 104% and 101%, respectively.

Regarding `CCOC(=O)c1cc(C(=O)c2ccc(Br)cc2)n2ccc(/C=C/c3cc[n+](CC(=O)c4ccc(OC)cc4)cc3)cc12`, the growth in test [1] is 90.1%; in test [2] it was 109%; in test [3], 101%; in test [4] it was 48.6%; in test [5], -9.87% (active); in test [6], 37.7%. For the same molecule, the figures for the growth in test [7] and in test [8] were 95.1% and 99.2%, respectively.

Turning to `OC(c1ccc(F)c(C(F)(F)F)c1)c1cnccc1NC1CCCCC1` (configuration not stated), the growth is 41.5% in test [1]; 90.5% in test [2]; 78.5% in test [3]; 58.3% in test [4]; 58.4% in test [5]; 36.4% in test [6]. Besides, the growth is -51% (active) in test [7] and 70.6% in test [8].

On to `O=C(/C=C(/C=C/c1coc2ccccc12)OB(F)F)/C=C/c1coc2ccccc12`, for which the growth in test [1] is 88.1%; in test [2] it was 99.3%; in test [3] it was 48.1%; in test [4], 86.3%; in test [5], 82.8%; in test [6], 75.3%. Also, the growth in test [7] is 98.8%; in test [8] it was 91.3%.

As for `CCOC(=O)[C@@H]1CCCN(S(=O)(=O)c2ccc(S(=O)(=O)N(CC)CC)c(F)c2)C1`, the growth in test [1] was 53.3%; in test [2], 58.5%; in test [3] it was 75.6%; in test [4], 86.6%; in test [5], 61.8%; in test [6], 42%. The growth in test [7] is 92.5%; in test [8], 81.9%.

For `Clc1ccc(-c2ccc(CNCC3CCNCC3)o2)c(-c2ccccc2)c1`, the growth is -75.2% (active) in test [1]; -5.56% (active) in test [2]; -92% (active) in test [3]; -85.9% (active) in test [4]; -73.9% (active) in test [5]; -87.2% (active) in test [6]. In addition, the growth in test [7] was -77.6% (active); in test [8], -84.2% (active).

For the molecule `COc1ccc(C(=O)c2cc(OC)c(OC)c(OC)c2)cc1O`, the growth is 54.7% in test [1]; 12% in test [2]; -41.1% (active) in test [3]; 22.3% in test [4]; 6.25% (active) in test [5]; 4.24% (active) in test [6]. Also, the growth in test [7] was 12.4%; in test [8], 9.38% (active).

Regarding `COc1ccc(-c2[nH][nH]c(=O)c2-c2nc3ccccc3s2)cc1`, the growth was 109% in test [1]; 97.6% in test [2]; 101% in test [3]; 101% in test [4]; 93.9% in test [5]; 101% in test [6]. Moreover, the growth in test [7] is 99.6%; in test [8], 101%.

Regarding `COC(=O)/C=C1\S/C(=N\NC(=O)c2cc3ccc2/C=C\c2ccc(cc2)/C=C\3)N(Cc2ccccc2)C1=O`, the growth is -6.25% (active) in test [1]; 10.3% in test [2]; 91.6% in test [3]; 18.2% in test [4]; 32.7% in test [5]; 49.5% in test [6]. Further, the growth was 79.5% in test [7] and 65.1% in test [8].

(Values after PubChem BioAssay (NCI).)
